# Results published in the supplement of paper PMC9694430.
# What was measured:
# Assay in all cases: thermal shift delta Tm vs DMSO control; higher = stronger stabilization (binding)
# Conditions in all cases: 12.5 µM; protein concentration 2 µM
# [1] = system: LOC_OS02G45750-cb003
# Summary of the method: (§1)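 Compounds dissolved in DMSO were added to purified rice kinase domain constructs, which had been expressed in E. coli, for differential scanning fluorimetry. Each well held 19.5 μl of 2 μM kinase in 100 mM potassium phosphate pH 7.5, 150 mM NaCl, 10% glycerol and 5 × SYPRO Orange. Fluorescence was followed from 25°C to 95°C at a rate of 0.05°C/s. Shifts in Boltzmann-fitted melting temperature are triplicate means relative to DMSO-only protein.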
# [2] = system: LOC_OS02G54510-cb004
# Summary of the method: as §1
# [3] = system: LOC_OS03G04050-cb001
# Summary of the method: as §1
# [4] = system: LOC_OS03G12390-cb001
# Summary of the method: as §1
# [5] = system: LOC_OS03G27990-cb004
# Summary of the method: as §1
# [6] = system: LOC_OS03G50450-cb001
# Summary of the method: as §1
# [7] = system: LOC_OS03G50810-cb003
# Summary of the method: as §1
# [8] = system: LOC_OS04G35114-cb001
# Summary of the method: as §1
# [9] = system: T1, LOC_OS04G38480-cb003
# T1 sequence (whole entry): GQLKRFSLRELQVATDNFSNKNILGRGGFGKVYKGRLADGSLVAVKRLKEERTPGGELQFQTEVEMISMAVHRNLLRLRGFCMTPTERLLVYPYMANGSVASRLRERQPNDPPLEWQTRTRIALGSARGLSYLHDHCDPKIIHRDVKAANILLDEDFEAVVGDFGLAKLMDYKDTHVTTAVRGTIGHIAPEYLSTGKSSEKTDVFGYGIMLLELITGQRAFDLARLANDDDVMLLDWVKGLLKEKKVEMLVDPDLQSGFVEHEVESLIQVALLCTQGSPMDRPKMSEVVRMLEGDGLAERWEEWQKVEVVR
# Summary of the method: as §1
# [10] = system: T2, LOC_OS04G41100-cb001
# T2 sequence (whole entry): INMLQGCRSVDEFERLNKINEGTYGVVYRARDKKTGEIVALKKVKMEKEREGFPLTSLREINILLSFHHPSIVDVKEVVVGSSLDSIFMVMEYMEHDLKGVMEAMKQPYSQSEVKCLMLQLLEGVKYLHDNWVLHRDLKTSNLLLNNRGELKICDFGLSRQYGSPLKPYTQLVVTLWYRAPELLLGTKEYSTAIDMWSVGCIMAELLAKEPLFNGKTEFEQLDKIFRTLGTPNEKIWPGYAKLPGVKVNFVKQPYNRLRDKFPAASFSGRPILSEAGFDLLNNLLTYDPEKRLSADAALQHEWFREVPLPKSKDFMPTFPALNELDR
# Summary of the method: as §1
Structure (SMILES),thermal shift delta Tm [1] [°C],thermal shift delta Tm [2] [°C],thermal shift delta Tm [3] [°C],thermal shift delta Tm [4] [°C],thermal shift delta Tm [5] [°C],thermal shift delta Tm [6] [°C],thermal shift delta Tm [7] [°C],thermal shift delta Tm [8] [°C],thermal shift delta Tm [9] [°C],thermal shift delta Tm [10] [°C]
CCc1ccc(/C=C2/SC(=S)NC2=O)cc1,-0.48,0.83,1.24,1.18,0.83,0.26,0.48,1.2,1.19,0.36
O=C(Nc1cccc(Nc2ncc(Br)c(NCCc3cnc[nH]3)n2)c1)N1CCCC1,9.57,1.18,0.77,2.81,1.73,6.39,5.57,5.16,2.86,2.52
COc1cc(Nc2ncc(F)c(Nc3ccc4c(n3)NC(=O)C(C)(C)O4)n2)cc(OC)c1OC [R406 (free base)],4.87,3.74,0.5,7.52,1.81,8.85,4.46,2.9,4.51,1.22
c1cncc(CN2CCC(n3ncc4c(N5CCOCC5)nc(-c5ccc6[nH]ccc6c5)nc43)CC2)c1,0.03,-0.13,0.22,-0.05,0.01,0.14,0.65,0.3,0.67,0.58
O=C(NCc1cccc(O)c1)Nc1nc(-c2ccncc2)cs1,-1.72,0.56,1.15,0.54,1.06,0.51,0.05,1.65,0.86,0.95
CNC(=O)c1ccc(Nc2ncc(C(F)(F)F)c(NCc3nccnc3N(C)S(C)(=O)=O)n2)cc1,9.52,1.99,0.04,5.45,3.54,2.16,4.32,5.66,2.85,1.45
COc1nccnc1NS(=O)(=O)c1ccc(NC(=O)/C=C/c2ccc([N+](=O)[O-])s2)cc1 [Necrosulfonamide],-0.78,0.22,0.43,-0.66,1.32,-0.09,0.29,1.14,0.24,-0.12
"C=CC(=O)Nc1cccc(Nc2nc(Nc3ccc(N4CCN(C(C)=O)CC4)cc3OC)ncc2C(F)(F)F)c1 [Rociletinib (CO-1686, AVL-301)]",1.53,0.29,0.43,11.1,0.66,1.7,2.22,2.08,0.94,0.4
O=C(NOC[C@H](O)CO)c1ccc(F)c(F)c1Nc1ccc(I)cc1F,0.77,0.16,0.43,0.47,0.21,0.26,0.28,-0.05,0.76,0.78
NC1(Cc2ccc(Cl)cc2)CCN(c2ncnc3[nH]ccc23)CC1,0.79,0.26,0.46,1.47,0.26,0.97,0.62,0.68,0.64,0.33
CCS(=O)(=O)N1CCN(c2ccc(Nc3ncc(C(N)=O)c(NC4CC4)n3)cc2)CC1,8.46,4.48,0.19,6.9,5.89,5.37,4.92,6.29,2.13,2.54
CS(=O)(=O)CCNCc1ccc(-c2ccc3ncnc(Nc4ccc(OCc5cccc(F)c5)c(Cl)c4)c3c2)o1,-0.27,0.18,0.24,0.39,0.11,0.01,0.17,0.48,0.99,0.27
Cc1ccc(CNc2ncnc3ccc(-c4ccc(CO)o4)cc23)o1,1.72,0.02,0.46,1.65,0.24,0.03,-0.19,4.83,0.75,1.05
CNC(=O)c1cc(COc2nnc(Nc3ccc(Cl)cc3)c3ccoc23)ccn1 [Telatinib],0.27,0.15,0.24,-0.25,0.21,0.19,0.38,0.7,1.95,1.53
Cc1[nH]c(/C=C2\C(=O)Nc3ccc(S(=O)(=O)N(C)c4cccc(Cl)c4)cc32)c(C)c1C(=O)N1CCN(C)CC1,0,0.59,0.42,2.96,0.14,-0.1,0,7.25,5.89,0.68
COc1ccc(Cl)cc1NC(=O)Nc1cc(C)nc2ccccc12,0.37,0.12,0.38,0.21,0.52,0.68,0.32,0.93,0.32,0.36
CCCCNc1ncc(C(=O)NCc2ccc(-n3ccnc3)cc2)c(NC2CCC(O)CC2)n1 (stereo not given),12.4,0.46,0.27,2.82,5.72,1.85,4.77,9.02,2.91,0.89
C=CC(=O)Nc1cccc(Nc2nc(Nc3ccc(NC4CN(CCF)C4)cc3OC)ncc2C(F)(F)F)c1,0.83,0.67,0.56,8.48,0.5,0.39,1.26,0.98,0.06,0.29
